Data: PubChem BioAssay (EPA / NIEHS)
The source made the active and inactive calls. How the source made its calls: active means hit-call score of the fitted dose curve at least 0.9, where 1 is the maximum; inactive means score below 0.9.

Read-out: Transforming Growth Factor (TGFB1), TGFB1 (gene 7040)
Assay: LTEA_HepaRG_TGFB1: Life Technologies and Expression Analysis (LTEA) Assay for Transforming Growth Factor (TGFB1) Transporter using HepaRG (AID 2283533)
Settings: mRNA level, 48 h; actives raise or lower the signal
Protocol: LTEA_HepaRG is a cell based, multiplexed-readout assay that uses HepaRG, a human liver cell line, with measurements taken at 48 hours after chemical dosing on a 96-well plate.LTEA_HepaRG_TGFB1 is one of 102 assay component(s) measured in the LTEA HepaRG cell culture assay. It is a marker of Cell proliferation, survival, death.Data from the assay component LTEA_HepaRG_TGFB1 was analyzed into 1 endpoint. This assay endpoint, LTEA_HepaRG_TGFB1, was analyzed with bidirectional fitting relative to DMSO as the negative control and baseline of activity. Using a type of inducible reporter, measures of mRNA induction for gain or loss-of-signal activity can be used to understand regulation of transcription factor activity. To generalize the intended target to other relatable targets, this assay endpoint is annotated to the growth factor intended target family, where the subfamily is transforming growth factor beta.
A total of 1060 chemcials from the ToxCast library were tested in eight-point concentration-response experiments. Cell culture and cytotoxicity assays were conducted at Thermo Fisher Scientific's Custom Services facility (Madison, WI). A single lot of human HepaRG cells (Thermo Fisher Scientific, Frederick, MD) was used for the cell culture experiments. 96-well format collagen type I coated plates of human HepaRG cells were prepared using established methods. Briefly, cryopreserved HepaRG cells were thawed, plated at a density of approximately 100,000 cells/well in HepaRG Thaw, Plate, and General Purpose media (HPRG770, Thermo Fisher Scientific), and incubated for 48 hours. 0.5% DMSO was selected as vehicle control to balance the requisite need of DMSO in HepaRG cultures to maintain differentiation (for example, baseline metabolism, proportions of hepatocytes vs. cholangiocytes), while enabling further hepatic receptor pathway activation (for example, PXR and CAR) in response to chemical exposure. 48 hours after plating, the culture medium was replaced with HepaRG Serum-Free Incudtion Media. Cells were exposed to each test chemical in duplicate and maintained in CO2 incubators for another 48 hours. Chemical plates were thawed to room temperature and 200x concentrations of treatment groups were prepared. 8-point conentration-reponse curves were made with the highest exposure at 100 uM, followed by half-log dilutions, all in 0.5% DMSO. Each test plate contained variouse controls, induction positive controls (1mM phenobarbital), cytotoxicity positive controls ([…] aflatoxin B1), vehicle controls (0.5% DMSO), and total lysis controls (0.5% DMSO). Cell morphology images were taken using an Essen IncuCyte FLR automated microscope, with six 96-well plates imaged in about 24 minutes. Images were captured and exported and JPEG files. Spent culture media was transfered to black-well plates for the LDH assay, and remaining media was sorted at -80 C for later use. Cells were treated with RLT buffer and frozen until shipped for gene expression analysis. Total RNA was isolated from the cell suspension in 75 uL of Buffer RLT (Qiagen, Germantown, MD 20874) by Quintiles/Expression Analysis (Durham, NC) using a custom isolation procedure. Total RNA from each plate well was transferred to a preamplification plate. Fluidigm's 96.96 Dynamic ArrayTM (Fluidigm, Amsterdam, the Netherlands) technology was used for gene expression analyses by quantitative reverse transcription polymerase chain reaction (qRT-PCR, performed by Quintiles/Expression Analysis, Durham, NC)89. Standard TaqManTM Assays (Applied Biosystems/ThermoFisher Scientific, Foster City, CA) were used to assess the expression of 93 genes selected based on their selectivity and sensitivity to important hepatic receptors known to be modulated by environmental chemicals; importance in human hepatocyte functionality; and hepatotoxicity. […]

Row | Structure (SMILES) | outcome | AC50
1 | CCCC[C@H]1CN(CC2CCOCC2)C(=O)OC12CCN(C1(C)CCN(C(=O)c3c(C)ncnc3C)CC1)CC2 | inactive | –
2 | O=C(O)CC(O)(CC(=O)O)C(=O)O | inactive | –
3 | CO[C@@H]1COCC[C@@H]1N[C@@H]1CC[C@@](C(=O)N2CCc3ncc(C(F)(F)F)cc3C2)(C(C)C)C1 | inactive | –
4 | CCC(C)N(C)C(=O)c1cc2ccccc2c(-c2ccccc2Cl)n1 (stereo not given) | inactive | –
5 | S=c1[nH]c2ccccc2s1 | inactive | –
6 | O=C(O)c1cccnc1 | inactive | –
7 | CCCCC(CC)COC(=O)CCCCCCCC(=O)OCC(CC)CCCC (stereo not given) | inactive | –
8 | Cc1occc(=O)c1O | inactive | –
9 | O=Cc1ccccc1C=O | inactive | –
10 | COc1ccc(C(=O)Nc2nc3ccccc3c(NCc3ccccc3)c2C#N)cc1 | – | 7.58 µM (active)
11 | C/C=C/c1ccc(OC)cc1 | inactive | –
12 | CCCCCCCC(=O)OC | inactive | –
13 | CCCCCCC(CCCCCCCCCCC(=O)OCC(COC(C)=O)OC(C)=O)OC(C)=O (stereo not given) | inactive | –
14 | CCc1nc(N)nc(N)c1-c1ccc(Cl)cc1 | inactive | –
15 | NC1CCCCC1 | inactive | –
16 | Nc1nc(Cl)nc2c1ncn2[C@H]1C[C@H](O)[C@@H](CO)O1 | – | 0.365 µM (active)
17 | CSc1ccc(Oc2ccc(S(N)(=O)=O)cc2CN(C)C)cc1C | inactive | –
18 | Cc1cc(SC2=C(O)C[C@@](CCc3ccc(N)cc3)(C(C)C)OC2=O)c(C(C)(C)C)cc1CO | inactive | –
19 | CCCCC(CC)COP(=O)(OCC(CC)CCCC)OCC(CC)CCCC (stereo not given) | inactive | –
20 | COc1ccc(OC(F)(F)F)cc1CN[C@H]1CCCN[C@H]1c1ccccc1 | inactive | –

Row | Structure (SMILES) | outcome | AC50
21 | C=CCc1ccc(OC)c(OC)c1 | inactive | –
22 | CN(C)C(=O)NC1(c2ccccc2)CCN(CC[C@@]2(c3ccc(F)c(F)c3)CN(C(=O)c3ccccc3)CCO2)CC1 | inactive | –
23 | O=C1OC(c2ccc(O)cc2)(c2ccc(O)cc2)c2ccccc21 | inactive | –
24 | COC(=O)CCCC(=O)OC | inactive | –
25 | C/C=C/C=C/C(=O)O | inactive | –
26 | CC(C)COC(=O)CCCCC(=O)OCC(C)C | inactive | –
27 | CC(=O)O[C@]1(C(C)=O)CC[C@H]2[C@@H]3C=C(Cl)C4=CC(=O)[C@@H]5C[C@@H]5[C@]4(C)[C@H]3CC[C@@]21C | inactive | –
28 | CCN(CC)CCOc1ccc(C(=C(Cl)c2ccccc2)c2ccccc2)cc1 | – | 42 µM (active)
29 | CCCCC(CC)CO (stereo not given) | inactive | –
30 | Cc1c(C)c2c(c(C)c1O)CCC(C)(COc1ccc(CC3SC(=O)NC3=O)cc1)O2 (stereo not given) | – | 12 µM (active)
31 | C=CCCCCCCCCCCCC | inactive | –
32 | CCCCCCCCCCCCCCCCO | inactive | –
33 | CCCCc1nc2cccnc2n1Cc1ccc(-c2ccccc2-c2nnn[nH]2)cc1 | inactive | –
34 | CC1=C(C)S(=O)(=O)CCS1(=O)=O | inactive | –
35 | O=C1CCCCC1 | inactive | –
36 | CC(=O)OC1CC(C)OC(C)O1 (stereo not given) | inactive | –
37 | OCC(CO)n1cnc(-c2ccc(F)cc2)c1-c1ccnc(Oc2ccccc2)n1 | inactive | –
38 | CCCCCCCCCC[N+](C)(C)[O-] | inactive | –
39 | NC=O | inactive | –
40 | CCc1cc(C2=C(C(=O)O)N(c3ccccc3C(F)(F)F)S(=O)(=O)c3ccccc32)cc2c1OCO2 | inactive | –
